# Test results reported in PubChem BioAssay AID651548 (Broad Institute, 2012).
# Several values for one entry are separate records, joined by “and”; a condition that tells them apart may be missing. Identical values can stand only once. The campaign covered roughly 57,000 compounds. About 200 (0.35%) were called active.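 The calls were made as follows: active = mean inhibition of replicates at least 50% and every single replicate also reaching 50%; inconclusive = mean inhibition at least 50% but some replicate falls below 50%; inactive = mean inhibition under 50%.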 The sample as a whole holds a higher share of actives than the screen did.
# Molecular target: Histone-lysine N-methyltransferase EZH2 (Homo sapiens) (UniProt Q15910)
# Sequence (Q15910 whole entry, looked up): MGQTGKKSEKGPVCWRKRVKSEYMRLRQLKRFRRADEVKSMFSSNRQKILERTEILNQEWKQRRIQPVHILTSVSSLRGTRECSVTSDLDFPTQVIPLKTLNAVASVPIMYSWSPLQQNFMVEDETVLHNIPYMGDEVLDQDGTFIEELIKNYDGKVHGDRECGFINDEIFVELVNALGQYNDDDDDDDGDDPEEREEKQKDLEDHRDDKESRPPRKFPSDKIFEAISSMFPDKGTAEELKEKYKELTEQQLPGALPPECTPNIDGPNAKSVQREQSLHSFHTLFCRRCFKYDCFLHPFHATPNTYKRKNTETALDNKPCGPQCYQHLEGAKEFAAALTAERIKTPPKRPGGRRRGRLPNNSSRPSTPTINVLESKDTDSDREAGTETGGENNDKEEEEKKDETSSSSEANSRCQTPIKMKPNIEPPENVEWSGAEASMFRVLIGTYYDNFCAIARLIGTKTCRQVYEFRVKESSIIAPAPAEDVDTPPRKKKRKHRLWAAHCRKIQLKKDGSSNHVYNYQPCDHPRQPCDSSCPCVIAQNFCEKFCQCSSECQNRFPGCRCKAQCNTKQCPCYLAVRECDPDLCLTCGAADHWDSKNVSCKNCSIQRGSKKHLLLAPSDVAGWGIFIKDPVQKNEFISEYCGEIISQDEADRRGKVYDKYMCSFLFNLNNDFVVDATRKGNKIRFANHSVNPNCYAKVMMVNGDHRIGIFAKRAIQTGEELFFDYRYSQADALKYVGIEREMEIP
# Assay: inhibition of PRC2 H3K27 methylation – biochemical, DELFIA time-resolved fluorescence, single point, primary screen (AID 651548);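 also: dimethyl H3K27 on biotinylated H3 21-44 peptide detected by antibody; plate controls were median neutral control wells for no effect and median positive control wells for full effect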
# Conditions: DELFIA TRF, 1 h, at 12.5 µM, stronger effect = higher value
row,Structure (SMILES),inhibition
1,OC[C@@]1(O)CO[C@H](OC[C@H]2O[C@@H](OC(CCCCc3ccc(O)cc3)CCc3ccc(O)cc3)[C@H](O[C@H]3OC[C@](O)(CO)[C@H]3O)[C@@H](O)[C@@H]2O)[C@@H]1O (some centres undefined),99% (active)
2,COCCNC(=O)C[C@H]1CC[C@H](NS(=O)(=O)c2ccc(C)cc2)[C@@H](CO)O1,-9.8% (inactive)
3,COc1cccc(NC(=O)Nc2ccc3c(c2)OC[C@@H](C)NC[C@@H](C)[C@H](OC)CN(C)C3=O)c1,-3.01% (inactive)
4,O=C(C[C@@H]1CC[C@H](NC(=O)Nc2ccc(F)cc2)[C@H](CO)O1)NCc1ccccn1,-0.96% (inactive)
5,O=C(Nc1ccccc1)Nc1ccc2c(c1)[C@@H]1C[C@@H](CC(=O)N3CCCCC3)O[C@H](CO)[C@@H]1O2,-1.6% (inactive)
6,C[C@@H]1CN([C@@H](C)CO)C(=O)Cc2cc(NC(=O)C3CCCCC3)ccc2O[C@H]1CN(C)C(=O)Nc1ccccc1,1.25% (inactive)
7,O=C(C[C@@H]1C[C@@H]2c3cc(NC(=O)Nc4ccccc4F)ccc3O[C@@H]2[C@@H](CO)O1)NCCc1ccccc1,-11.7% (inactive)
8,CCC(=O)N1C[C@@H](C)[C@H](OC)CN(C)C(=O)c2ccc(NC(=O)NC(C)C)cc2OC[C@H]1C,5.57% (inactive)
9,CCCN(C)C[C@H]1Oc2cc(C#CCC3CCCC3)ccc2S(=O)(=O)N([C@@H](C)CO)C[C@@H]1C,10.9% (inactive)
10,CCCNC(=O)Nc1ccc2c(c1)C(=O)N(C)C[C@@H](OC)[C@H](C)CN(C(=O)C1CCCCC1)[C@H](C)CO2,4.24% (inactive)
11,C[C@@H]1CCCCO[C@@H](CN(C)Cc2ccncc2)[C@H](C)CN([C@H](C)CO)C(=O)c2cc(NC(=O)CCC(F)(F)F)ccc2O1,0.938% (inactive)
12,O=C(NCC[C@@H]1CC[C@@H](NC(=O)C2CCCC2)[C@H](CO)O1)c1cnccn1,-12% (inactive)
13,COCC#Cc1ccc2c(c1)O[C@H](CN(C)C(=O)CN(C)C)[C@@H](C)CN([C@H](C)CO)S2(=O)=O,-3.07% (inactive)
14,C[C@H](CO)N1C[C@H](C)[C@@H](CN(C)C(=O)c2cccc(F)c2)Oc2cc(-c3cncnc3)ccc2S1(=O)=O,14.3% (inactive) and -4.79% (inactive)
15,CCCNC(=O)Nc1ccc2c(c1)OC[C@@H](C)N(CCC)C[C@H](C)[C@@H](OC)CN(C)C2=O,0.898% (inactive)
16,C[C@@H]1CN([C@H](C)CO)S(=O)(=O)c2ccc(C#CC3(O)CCCC3)cc2O[C@@H]1CN(C)C(=O)c1cccnc1,5.12% (inactive)
17,C[C@H]1CN([C@@H](C)CO)S(=O)(=O)c2ccc(-c3cccnc3)cc2O[C@H]1CN(C)C(=O)C1CCCCC1,0.754% (inactive)
18,CO[C@@H]1CN(C)C(=O)c2cc(NS(=O)(=O)c3ccc(Cl)cc3)ccc2OC[C@H](C)NC[C@@H]1C,3.36% (inactive)
19,O=C(N[C@@H]1CC[C@@H](CCNS(=O)(=O)Cc2ccccc2)O[C@@H]1CO)c1ccccc1F,-4.43% (inactive)
20,CN(C)CCCNC(=O)C[C@H]1C=C[C@@H](NC(=O)Cc2cccnc2)[C@H](CO)O1,13.4% (inactive)

row,Structure (SMILES),inhibition
1,CN(C)C(=O)C[C@H]1C[C@@H]2c3cc(NC(=O)NC4CCCCC4)ccc3O[C@@H]2[C@@H](CO)O1,9.52% (inactive)
2,C[C@@H]1CN([C@@H](C)CO)S(=O)(=O)c2ccc(C3=CCCCC3)cc2O[C@@H]1CN(C)C(=O)CN(C)C,-15.1% (inactive)
3,O=C(C[C@H]1CC[C@H](NC(=O)c2ccncc2)[C@H](CO)O1)Nc1ccccc1,16.3% (inactive)
4,CCCN1C[C@H](C)[C@@H](OC)CN(C)C(=O)c2ccc(NC(=O)C3CCOCC3)cc2OC[C@H]1C,7.14% (inactive)
5,COc1cccc(S(=O)(=O)N[C@H]2C=C[C@H](CC(=O)NCc3ccc(Cl)cc3)O[C@@H]2CO)c1,7.24% (inactive)
6,CC(C)NC(=O)N[C@@H]1CC[C@H](CC(=O)NCCN2CCCC2)O[C@@H]1CO,-11.4% (inactive)
7,COc1ccc(CN2C[C@@H](C)[C@H](OC)CN(C)C(=O)c3cc(NC(C)=O)ccc3OC[C@@H]2C)cc1,-2.6% (inactive)
8,C[C@H]1CN([C@@H](C)CO)C(=O)c2cc(Br)cnc2O[C@@H]1CN(C)S(=O)(=O)c1ccc(F)cc1,30.8% (inactive)
9,COCC#Cc1cnc2c(c1)C(=O)N([C@H](C)CO)C[C@H](C)[C@H](CN(C)C(=O)Nc1cc(F)ccc1F)O2,0.676% (inactive)
10,O=C(C[C@@H]1C[C@@H]2c3cc(NC(=O)C4CCC4)ccc3O[C@@H]2[C@@H](CO)O1)NCCN1CCCCC1,-3.85% (inactive)
11,CNC[C@@H]1Oc2cc(C#CC3(O)CCCC3)ccc2S(=O)(=O)N([C@@H](C)CO)C[C@H]1C,-0.413% (inactive)
12,C[C@@H]1CN([C@@H](C)CO)S(=O)(=O)c2ccc(-c3ccc(C#N)cc3)cc2O[C@H]1CN(C)Cc1ccccn1,5.38% (inactive)
13,O=S(=O)(N[C@@H]1CC[C@@H](CCn2cc(-c3ccccn3)nn2)O[C@@H]1CO)c1cccc(Cl)c1,1.97% (inactive)
14,O=C(C[C@H]1C[C@@H]2c3cc(NS(=O)(=O)c4ccc(F)cc4)ccc3O[C@@H]2[C@H](CO)O1)NCc1cccc(F)c1,-5.18% (inactive)
15,C[C@H]1CN([C@@H](C)CO)S(=O)(=O)c2ccc(C#CC3CCCC3)cc2O[C@@H]1CN(C)C(=O)c1cccc(F)c1,14.8% (inactive)
16,O=C(C[C@@H]1CC[C@H](NC(=O)C2CC2)[C@@H](CO)O1)NCc1ccncc1,3.36% (inactive)
17,CO[C@@H]1CN(C)C(=O)c2cc(NC(=O)c3cnccn3)ccc2OC[C@@H](C)N(CC2CC2)C[C@H]1C,-3.51% (inactive)
18,C[C@@H]1CN([C@H](C)CO)S(=O)(=O)c2ccc(C#CC3CCCCC3)cc2O[C@H]1CN(C)C(=O)Cc1ccncc1,-42.6% (inactive) and -20.9% (inactive)
19,CCCC(=O)Nc1ccc2c(c1)C(=O)N(C)C[C@@H](OC)[C@@H](C)CN(C(=O)CC)[C@H](C)CO2,8.4% (inactive)
